About 83,000 compounds went through this panel and 20% of them were active in at least one assay; those are over-represented in the sample as a whole.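 A percent growth of 40 corresponds to 60% growth inhibition; 0 means no net growth; -100 means all cells died. Active threshold: below 10.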 A number with no mark means an inactive call. Active and inactive are the calls of the source.

Common to all, as to assay: NCI-60 one-dose screen, 48 h (100 = growth as untreated, 0 = no growth, -100 = all killed)
One assay relates to SK-MEL-2 melanoma. Conditions: 10 µM unless noted.
Another assay has as its system EKVX NSCLC. Particulars: 10 µM unless noted.
In the next assay the test system is SN12C renal. Conditions: 10 µM unless noted.
A further assay has as its system UO-31 renal. Particulars: 10 µM unless noted.
The next assay deals with ACHN renal. Conditions: 10 µM unless noted.
Another assay concerns CAKI-1 renal. Particulars: 10 µM.
For the next assay, the system named is A498 renal. Conditions: 10 µM unless noted.
The subject of a further assay is CCRF-CEM leukemia. Particulars: 10 µM unless noted.
The subject of a further assay is MOLT-4 leukemia. Conditions: 10 µM unless noted.
In the next assay the test system is SR leukemia. Particulars: 10 µM unless noted.
Another assay has as its system OVCAR-8 ovarian. Conditions: 10 µM unless noted.
A further assay has as its system OVCAR-5 ovarian. Particulars: 10 µM unless noted.
The subject of the next assay is OVCAR-4 ovarian. Particulars: 10 µM unless noted.
A further assay has as its system SK-OV-3 ovarian. Particulars: 10 µM unless noted.
Another assay relates to IGROV1 ovarian. Conditions: 10 µM unless noted.
Another assay concerns OVCAR-3 ovarian. Conditions: 10 µM unless noted.
The test system of a further assay is NCI/ADR-RES ovarian. Conditions: 10 µM unless noted.
The subject of a further assay is RPMI-8226 leukemia. Conditions: 10 µM unless noted.
For a further assay, the system named is HS 578T breast. Particulars: 10 µM unless noted.

On to `Cc1cc(NC(=O)c2cccc(C(F)(F)F)c2)ccc1-n1ccc2c(NC(=O)c3ccccc3)nccc21`, for which the growth in the assay with SK-MEL-2 melanoma was 101%; in the assay on EKVX NSCLC, 94.1%; in the assay with SN12C renal, 94%; in the assay with UO-31 renal it was 78.5%; in the assay on ACHN renal it was 106%; in the assay on CAKI-1 renal, 93.1%. The growth in the assay with A498 renal is 112%; with CCRF-CEM leukemia, 88.3%; with MOLT-4 leukemia, 87.8%; in the assay with SR leukemia, 96.3%; with OVCAR-8 ovarian it was 98.2%; with OVCAR-5 ovarian, 98.3%. The growth in the assay with OVCAR-4 ovarian is 96.7%; with SK-OV-3 ovarian, 108%; with IGROV1 ovarian, 92.7%; with OVCAR-3 ovarian, 95.7%; in the assay with NCI/ADR-RES ovarian, 102%.

Consider `Cc1ccc(-c2cc(-c3nnc(SCC(=O)c4ccccc4)o3)c3ccccc3n2)cc1`, for which the growth is 90.7% with SK-MEL-2 melanoma; 83.4% in the assay on EKVX NSCLC; 101% in the assay on SN12C renal; 74.6% in the assay with UO-31 renal; 93.9% in the assay with ACHN renal; 77% in the assay on A498 renal. The growth is 100% in the assay on CCRF-CEM leukemia; 95.2% in the assay on MOLT-4 leukemia; 77.4% in the assay with SR leukemia; 106% with RPMI-8226 leukemia; 100% in the assay on OVCAR-8 ovarian; 92% with OVCAR-5 ovarian. In addition, the growth in the assay on OVCAR-4 ovarian was 86%; in the assay with SK-OV-3 ovarian, 106%; in the assay with IGROV1 ovarian it was 94.1%; with OVCAR-3 ovarian, 97.7%; in the assay on HS 578T breast, 101%; with NCI/ADR-RES ovarian, 91.9%.

Consider `O=C(Nc1ccc(-n2cc(-c3ccncc3)c(-c3ccc(O)c(Cl)c3)n2)cc1)Nc1cc(C(F)(F)F)cc(C(F)(F)F)c1`, for which the growth in the assay on SK-MEL-2 melanoma was 77.6%; in the assay on EKVX NSCLC, 44.6%; in the assay on SN12C renal it was 61.6%; in the assay with UO-31 renal it was 59.6%; in the assay with ACHN renal, 65.5%; in the assay with CAKI-1 renal, 46.6%. Besides, the growth is 65.9% with A498 renal; 55.8% in the assay with CCRF-CEM leukemia; 64.3% with MOLT-4 leukemia; 69.7% with SR leukemia; 56.4% with OVCAR-8 ovarian; 75.7% in the assay with OVCAR-5 ovarian. In addition, the growth is 82.2% in the assay with OVCAR-4 ovarian; 81.7% in the assay on SK-OV-3 ovarian; 56.3% in the assay with IGROV1 ovarian; 33.3% with OVCAR-3 ovarian; 55% in the assay on NCI/ADR-RES ovarian.

`COc1ccc(-c2nn(-c3ccc(NC(=O)Nc4cc(C(F)(F)F)cc(C(F)(F)F)c4)cc3)cc2-c2ccncc2)cc1Cl`: the growth in the assay on SK-MEL-2 melanoma is -38.3% (active); with EKVX NSCLC, 21.7%; in the assay on SN12C renal it was 17.2%; in the assay with UO-31 renal, 13.3%; in the assay with ACHN renal, 18.5%; in the assay with CAKI-1 renal it was 5.4% (active). In addition, the growth in the assay with A498 renal is 0.688% (active); in the assay on CCRF-CEM leukemia, 9.25% (active); in the assay with MOLT-4 leukemia, 6.78% (active); with SR leukemia, 1.23% (active); in the assay on OVCAR-8 ovarian it was 12.9%; with OVCAR-5 ovarian, 17.7%. Besides, the growth is 47% in the assay with OVCAR-4 ovarian; 22.9% in the assay on SK-OV-3 ovarian; 26.3% in the assay on IGROV1 ovarian; 3.27% (active) in the assay with OVCAR-3 ovarian; 14% in the assay with NCI/ADR-RES ovarian.

For `COc1ccccc1P(c1ccccc1OC)c1ccccc1OC`, the growth with SK-MEL-2 melanoma was 99.1%; with EKVX NSCLC, 91%; with SN12C renal, 113%; with UO-31 renal it was 86.1%; with ACHN renal, 98.3%; in the assay on CAKI-1 renal, 86.2%. Also, the growth with A498 renal is 79.4%; with CCRF-CEM leukemia it was 130%; with MOLT-4 leukemia, 105%; with SR leukemia it was 107%; in the assay with RPMI-8226 leukemia, 113%; in the assay on OVCAR-8 ovarian, 66%. Besides, the growth with OVCAR-4 ovarian was 100%; in the assay with SK-OV-3 ovarian, 91.2%; in the assay on OVCAR-3 ovarian it was 108%; in the assay on HS 578T breast, 133%; in the assay with NCI/ADR-RES ovarian it was 172%.

With `Nc1nccc2c1ccn2-c1cccc(NC(=O)c2ccc(N3CCOCC3)c(C(F)(F)F)c2)c1`, the growth in the assay on SK-MEL-2 melanoma is -6.68% (active); in the assay with EKVX NSCLC, 44.4%; with SN12C renal, 25.6%; in the assay with UO-31 renal it was 7.5% (active); in the assay with ACHN renal it was 13.3%; in the assay with CAKI-1 renal it was -0.708% (active). Further, the growth is -12.9% (active) in the assay with A498 renal; 7.34% (active) in the assay with CCRF-CEM leukemia; 9.73% (active) in the assay on MOLT-4 leukemia; -13.4% (active) in the assay on SR leukemia; -40.9% (active) with RPMI-8226 leukemia; 0.868% (active) with OVCAR-8 ovarian. The growth was 32.6% with OVCAR-5 ovarian; 78.5% in the assay with OVCAR-4 ovarian; 16.6% in the assay with SK-OV-3 ovarian; 28.1% in the assay with IGROV1 ovarian; -27.2% (active) in the assay on OVCAR-3 ovarian; -2.74% (active) in the assay with NCI/ADR-RES ovarian.

`CCC1(C(N)=O)CC2C=CC1CC2` (configuration not stated): the growth is 124% in the assay on SK-MEL-2 melanoma; 115% in the assay on EKVX NSCLC; 118% in the assay with SN12C renal; 90.8% in the assay with UO-31 renal; 107% in the assay on ACHN renal; 96.6% with CAKI-1 renal. Moreover, the growth with A498 renal is 95.7%; in the assay with CCRF-CEM leukemia it was 127%; in the assay on MOLT-4 leukemia, 111%; in the assay on SR leukemia it was 109%; with RPMI-8226 leukemia, 89.1%; with OVCAR-8 ovarian, 61.2%. The growth in the assay on OVCAR-4 ovarian is 108%; with SK-OV-3 ovarian, 91.9%; in the assay on OVCAR-3 ovarian, 115%; in the assay on HS 578T breast, 149%; in the assay on NCI/ADR-RES ovarian, 244%.

Regarding `Nc1nccc2c1ccn2-c1ccc(NC(=O)Nc2cccc(C(F)(F)F)c2)cc1`, the growth with SK-MEL-2 melanoma was 113%; in the assay with EKVX NSCLC, 93.7%; in the assay with SN12C renal, 87.1%; in the assay on UO-31 renal, 81.4%; with ACHN renal, 91.6%; in the assay with CAKI-1 renal it was 97.4%. For the same compound, the growth in the assay on CCRF-CEM leukemia is 94.1%; in the assay on MOLT-4 leukemia it was 82.8%; in the assay on SR leukemia, 91.5%; in the assay on OVCAR-8 ovarian it was 93.1%; with OVCAR-5 ovarian, 97.9%; in the assay on OVCAR-4 ovarian it was 108%. The growth in the assay on SK-OV-3 ovarian was 104%; in the assay on IGROV1 ovarian, 95.1%; in the assay on OVCAR-3 ovarian, 80.8%; with NCI/ADR-RES ovarian, 89.3%.

For the origin of these results see PubChem BioAssay (NCI).
